The whole screen tested about 6,200 compounds, of which about 2,900 (47%) were called active. No stated cut-off is given here; in the data, active means inhibition above about 50%; inactive means the rest. So high a share suggests a set chosen from earlier hits. Some of the results follow.

The nature of the experiment: Mycobacterium tuberculosis growth inhibition, primary screen (AID 1259343). The following applies: inhibition: at 10 µM, hits give high values; outcome: 10 uM.
In the case of `N#Cc1ccc(OCC(O)Cn2nnc(-c3ccc(Cl)cc3)n2)cc1` (stereo not drawn), the inhibition – broadly, the change of the read-out against control, counted positive when it falls – is 49.3% (inactive).
The same measure for `CCCSc1nsc(SCCC)c1C#N`: 97.4% (active).
For `CC1CCCN(Cc2csc(NC(=O)c3cccc(I)c3)n2)C1` (stereo not drawn), the inhibition is 50.6% (active).
As to `S=c1nc(NC2CC2)c2ccccc2[nH]1`, the inhibition was 85.5% (active).
In the case of `COc1ccc(CCN(Cc2ccc(C)o2)C(=O)CN(C(=O)c2ccccc2Cl)C2CC2)cc1OC`, the inhibition is -5.97% (inactive).
Turning to `COCCNC(=O)N(C)CC1CCC(C)CC1` (stereo not drawn), the inhibition was 8.33% (inactive).
Take `O=C(CSc1nnc2ccccn12)Nc1c(Cl)c(Cl)cc(Cl)c1Cl`: the inhibition is -1.75% (inactive).
With `CCNc1nc(C(=O)N(C)Cc2ccc(Br)o2)cs1`, the inhibition is 8.37% (inactive).
As to `O=C(Cc1cccc(Cl)c1)N1CCOC(COc2cccc(C(F)(F)F)c2)C1` (stereo not drawn), the inhibition was 17.4% (inactive).
The same measure for `O=C(Nc1cccc(OCc2ccccn2)c1)C1CC1`: 18.7% (inactive).
For `C/C(=C/C(=O)NCCc1ccccc1F)CCc1ccccc1`, the inhibition is 23.7% (inactive).
Take `Fc1ccc(Cn2ncc3c2CN(c2nc4ccccc4s2)C3)cc1`: the inhibition is 32.9% (inactive).
In the case of `CCCc1cc(=O)[nH]c(-n2nc(C)cc2N)n1`, the inhibition is 101% (active).
The result for `C=CCn1c(-c2cc3c(s2)CCC(CC)C3)n[nH]c1=S` (stereo not drawn) reads 3.05% (inactive); that for `O=C(COC(=O)c1n[nH]c(=O)c2ccccc12)Nc1ccc2c(c1)CCC2`, 37.8% (inactive); that for `Cc1ccc(NC(=O)NC2CCC(C)CC2)cc1-n1cnnn1` (stereo not drawn), -21.7% (inactive).
For `O=C(O)CCc1nnc(SCc2cccc(Cl)c2)[nH]c1=O`, the inhibition is 34.4% (inactive).
In the case of `O=C1c2ccccc2S(=O)(=O)N1c1cccc(Cl)c1`, the inhibition entry was “inactive”.
Turning to `Cc1cccc(CN2CCCC(C(=O)Nc3ccc(-c4cscn4)cc3)C2)c1` (stereo not drawn), the inhibition is 88.8% (active).
For `Clc1cccc(CSc2nnc(-c3ccc4c(c3)OCO4)o2)c1`, the inhibition is 41.6% (inactive).
`S=C(NCCc1ccccc1)NC1CCSc2ccccc21` (stereo not drawn): the inhibition was 31.4% (inactive).
For the compound `OCn1nc(-c2ccc(Cl)cc2Cl)oc1=S`, the inhibition is 75.9% (active).
As to `Nc1[nH]n(-c2ccccc2)c(=O)c1N=Nc1cccc2ccccc12`, the inhibition is 56.7% (active).
The result for `CC(C(=O)Nc1cccc(Cl)c1)N(C)Cc1cccs1` (stereo not drawn) reads 5% (inactive); that for `Clc1ccc(Cn2ccnc2CNc2ccccc2)c(Cl)c1`, 28.2% (inactive).
On to `CCN(CC)c1n[nH]c(-c2cccc(Cl)c2)n1`, for which the inhibition is -6.42% (inactive).
The result for `Cc1nnc(N2C(=O)C(=O)C(=C(O)c3ccc(OC(C)C)cc3)C2c2ccc([N+](=O)[O-])cc2)s1` (stereo not drawn) reads 35.4% (inactive).
The same measure for `Cc1ccc(C2=NC(=Cc3ccco3)C(=O)O2)cc1C`: -7.96% (inactive).
With `CC(C)c1cccc(N(C)Cc2cncn2C)c1`, the inhibition was 42.1% (inactive).
`CC(=O)C1=C(O)CC(c2ccccc2)SC1=Nc1ccccc1` (stereo not drawn): the inhibition is 57.6% (active).
For `O=C(Nc1nc2c(Br)cccc2s1)Nc1c(F)cccc1F`, the inhibition was 28.4% (inactive).
With `COc1ccc(Br)c(Cn2c(C)c(C(=O)NCc3ccccc3C(F)(F)F)sc2=O)c1`, the inhibition was 58.8% (active).
Turning to `Cc1cccc(C(=O)N2N=C(c3ccccc3)CC2(O)C(F)(F)F)c1O` (stereo not drawn), the inhibition was 49.1% (inactive).
For the compound `CC(NC(=O)c1cnsn1)c1cccc(Cl)c1` (stereo not drawn), the inhibition is 42.3% (inactive).
For the compound `COc1ccc(OCCSc2nnnn2C2CCCCC2)cc1`, the inhibition is -35.2% (inactive).
For the compound `Cc1cccc(OCCN(C)c2cnn(-c3ccc(F)cc3F)c(=O)c2Cl)c1`, the inhibition was 14.4% (inactive).
The same measure for `COc1ccc(CC(=O)Nc2cc(C)nn2-c2nc(C)cc(=O)[nH]2)cc1OC`: 99% (active); for `CN(Cc1nc2ccccc2s1)C(=O)CCc1nnc(CCc2c[nH]c3ccccc23)o1`: 22.7% (inactive); for `Cc1cc(=O)[nH]c(-n2nc(C)cc2NC(=O)c2cc(C)oc2C)n1`: 90.8% (active).
In the case of `Cc1cccc(C)c1OCc1cc(C(=O)N2CCCC(c3ccccc3)C2)no1` (stereo not drawn), the inhibition is 47.2% (inactive).
For `Cc1c(Br)c(Nc2ccc(Cl)cc2)nn1C`, the inhibition was -14.8% (inactive).
For `Cc1oc(-n2cccc2)c(C#N)c1C(=O)NC1CCC(C)CC1` (stereo not drawn), the inhibition was 77.2% (active).
On to `O=C(NCCOc1ccc(C(F)(F)F)cc1)C1CSc2ccccc2O1` (stereo not drawn), for which the inhibition was 77.1% (active).
For `Cc1cc(=O)[nH]c(-n2nc(-c3cccs3)cc2NC(=O)c2c(F)cccc2Cl)n1`, the inhibition is 99.6% (active).
With `O=C(CSC(F)(F)F)Nc1cnn(-c2ccccc2)c1`, the inhibition is 63.6% (active).
Turning to `CCOc1ccc2ccccc2c1C(=O)Nc1cc(C)nn1-c1nc(C)cc(=O)[nH]1`, the inhibition was 101% (active).
Consider `c1ccc2c(NCCNc3ncnc4ccccc34)cccc2c1`, for which the inhibition is 69.3% (active).
As to `CCCC(C)NC(=O)COc1ncnc2scc(-c3ccc(C)cc3)c12` (stereo not drawn), the inhibition was 49.2% (inactive).
The result for `CCOC(=O)c1nn(-c2ccccc2)c(=O)c2c(NC(=O)CCCCl)scc12` reads 61.2% (active); that for `O=c1c2c3nc4ccccc4nc3n(C3CCCC3)c2ncn1Cc1ccco1`, -15.8% (inactive).
With `COc1ccc(/C=C/C(=O)NNC(=O)COc2ccc(C)cc2)cc1`, the inhibition was 95.6% (active).
Turning to `OC(c1cccc(F)c1)c1ncc(-c2ccc(Oc3ccccc3)cc2)[nH]1` (stereo not drawn), the inhibition is 89.6% (active).
The same measure for `COc1ccccc1OCCCN1C(=O)C2(OCCCO2)c2ccccc21`: 40.7% (inactive).
For `Cc1c2c(nc3cc4c(cc13)OCO4)CCc1ccccc1-2`, the inhibition is 76.4% (active).
Regarding `COC(=O)Nc1cccc(C(=O)N2CCC(C)C3CCCCC32)c1` (stereo not drawn), the inhibition was 27.1% (inactive).
Regarding `CCOc1ccc(N=C2NC(=O)C(CC(=O)c3ccccc3)S2)cc1` (stereo not drawn), the inhibition is 54.9% (active).
The same measure for `C=Cc1ccc(C(=O)N2CCCC(Nc3ccc(F)cc3)C2)cc1` (stereo not drawn): 75.9% (active).
With `Fc1ccccc1Cn1nnc(-c2ccc(Br)cc2)n1`, the inhibition is 94.7% (active).
With `CCOC(=O)C(C#N)=CNc1nc2c(s1)CC(C)CC2` (stereo not drawn), the inhibition is 23.7% (inactive).
Take `CCCCC1CCC(C(=O)Nc2noc3ncccc23)CC1` (stereo not drawn): the inhibition was 99.3% (active).
Turning to `CC(C)(C)c1ccc(OCc2ccc(-c3nnco3)cc2)cc1`, the inhibition was 49.7% (inactive).
Take `Ic1ccc(OCCCn2cnc3ccccc32)cc1`: the inhibition was 70.5% (active).
For the compound `Nc1ccc(Oc2ccc(Oc3ccc(N)cc3)cc2)cc1`, the inhibition was 72.7% (active).
On to `CCCCNC(=O)c1c(O)nc2sccn2c1=O`, for which the inhibition was 33.8% (inactive).
The result for `O=C(NCc1cccnc1-n1cccn1)C1CCCN(Cc2cccnc2)C1` (stereo not drawn) reads -13.9% (inactive); that for `CCCSc1nnc2c(n1)OC=Nc1ccc(Br)cc1-2`, 87.8% (active).
For `CN(Sc1ccccc1[N+](=O)[O-])c1ccccc1`, the inhibition is 30.9% (inactive).
The result for `Cc1ccc(C)c(S(=O)(=O)Nc2ccc(Cl)cc2F)c1` reads 0.55% (inactive); that for `O=C1OC(c2ccc(Cl)cc2)=NC1=Cc1ccc2c(c1)OCO2`, 15.6% (inactive).
`CCNC(=O)CCC(=O)Nc1ccc(OC2CCCC2)c(F)c1`: the inhibition is 92.8% (active).
On to `CCc1ccc(CN(C)C(=O)NCCC2CCCC2)cc1`, for which the inhibition was 99.2% (active).
Turning to `O=C(Nc1ccc(N2CCCCC2)cc1)c1ccc(Cl)s1`, the inhibition is 94% (active).
Consider `O=c1[nH]cc(F)c(=O)[nH]1`, for which the inhibition is 67.9% (active).
Turning to `c1ccc(C2=NN(c3ccccc3)CC2)cc1`, the inhibition was -38.3% (inactive).
With `OC(c1ccc(Cl)cc1)c1ccc(OC(F)F)cc1` (stereo not drawn), the inhibition was 19.4% (inactive).
`CSc1ncc(CN2CCCC(C(=O)c3ccc(Oc4ccccc4)cc3)C2)cn1` (stereo not drawn): the inhibition was 92.1% (active).
Take `N[C@@H](CCCCNC(=O)c1cccnc1)C(=O)NNc1ccc(Cl)cc1`: the inhibition was 95.5% (active).
With `Cc1ccc(-c2cc(C(F)(F)C(F)F)[nH]n2)cc1`, the inhibition is 86.5% (active).
The result for `O=C(Cc1cc(-c2cc3ccccc3o2)on1)NCCC1=CCCCC1` reads 32.4% (inactive); that for `O=C(O)c1ccccc1-c1c2cc(Br)c(=O)cc-2oc2[c]([Hg])c(O)c(Br)cc12`, 66.5% (active).
As to `O=[N+]([O-])c1ccc2[nH]c(=S)sc2c1`, the inhibition was -16.1% (inactive).
The result for `CN(C)c1c(Cl)cccc1NC(=O)c1cc(C2CC2)[nH]n1` reads 19.5% (inactive); that for `CCCCCNC(=O)N1CC2C3CCC(C3)C21` (stereo not drawn), 28.6% (inactive).
As for `COc1ccc(NC(C)c2nc(C)no2)cc1Cl` (stereo not drawn), the inhibition was 57.6% (active).
As to `Cc1cc(C)c2c(=O)[nH]c(SCc3nnc(-c4ccc(Cl)cc4)o3)nc2n1`, the inhibition is -6.74% (inactive).
For `O=C(NNc1ccccc1)C(O)C(O)C(=O)NNc1ccccc1` (stereo not drawn), the inhibition is 83.3% (active).
For the compound `COc1cc(C=NOCc2cccc3ccccc23)ccc1OC(F)F`, the inhibition was 52.4% (active).
`CN(Cc1nc2c(s1)CCCC2)C(=O)Cc1ccccc1O`: the inhibition is 82.4% (active).
Turning to `OC1(c2ccccc2)CC(=NC2=NN(c3ccccc3)CC2)C=C1c1ccccc1` (stereo not drawn), the inhibition is 84% (active).
Take `CC1CCCC(NC(=O)c2cc3c(s2)CSC3)C1C` (stereo not drawn): the inhibition was 55.5% (active).
As to `O=c1[nH]c2ccccc2c(O)c1Sc1ccccc1`, the inhibition was 82.5% (active).
On to `O=C(CNC(=O)c1cccc(F)c1)N=Nc1c(O)n(CCc2ccccc2)c2ccccc12`, for which the inhibition was -16.1% (inactive).
With `CC(=O)N1CCC(NC(=O)c2ccc(Oc3ccccc3)cc2)CC1`, the inhibition is 16.9% (inactive).
As for `Cc1ccccc1-c1nnc(CN2CCCC3CCCC32)o1` (stereo not drawn), the inhibition was 59% (active).
The same measure for `CN(C1CCCCC1)S(=O)(=O)N1CCc2ccccc21`: 98.1% (active).
In the case of `C=C(C)CN(C)C(=O)c1coc(COc2ccc3c(c2)OCO3)n1`, the inhibition was 26.6% (inactive).
The result for `Cc1oc(-c2cc3c(cc2Cl)OCO3)nc1CN(C)Cc1ccc(C(F)(F)F)cc1` reads 46.8% (inactive).
With `CC1CCC(C(C)C)c2[nH]nc(-c3ccccc3O)c21` (stereo not drawn), the inhibition was 4.33% (inactive).
The result for `Cc1ccc2c(CC(=O)NC(C)C3CC4CCC3C4)coc2c1` (stereo not drawn) reads 12.9% (inactive); that for `COc1ccc(-c2cc(O)cc3sc(=O)oc23)cc1`, 69.8% (active); that for `CCOc1ccc(NC(=O)c2cn(-c3cc(N4CCOCC4)ncn3)cn2)cc1`, 74.7% (active).
For the compound `CC(=NNS(=O)(=O)c1ccc(Br)cc1)c1ccc(Cl)s1`, the inhibition was 29.9% (inactive).
On to `COc1cccc(NC(=O)c2c[nH]c3c(c(C)nn3-c3ccccc3)c2=O)c1`, for which the inhibition is 90.4% (active).

(Values after PubChem BioAssay AID1259343 (VanderVen Lab, College of Veterinary Medicine, Cornell …, 2017).)
